Measured values: PubChem BioAssay AID1159580 (chemical genetic matrix, 2015)
Among all 5,500 compounds or so, about 2,000 (36%) were called active. Another 18% or so got no clear call; they are omitted. Cut-off read from the data, not from the text of the source: active = normalized growth mostly below about 0.91 (no sharp cut-off); inconclusive = no clear call, values can overlap the other calls; inactive = mostly above about 0.92. The list shows a part of the results.

Assay: chemical genetic growth profiling, strain panel (AID 1159580);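 note: tested at 20 µM; growth read once vehicle control cultures reached saturation at 30 °C; 1 = growth at the plate median or of vehicle wells; lower values mean less growth of the strain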
Details: S. cerevisiae deletion strains, growth OD
[1] = locus YAL040C, strain CLN3, active compounds read low
[2] = locus YCL061C, strain MRC1 (second series), active compounds read low
[3] = locus YDR363W, strain ESC2, active compounds read low
[4] = locus YER002W, strain NOP16, active compounds read low
[5] = locus YMR263W, strain SAP30, active compounds read low
[6] = locus YNL175C, strain NOP13, active compounds read low
[7] = locus YNL197C, strain WHI3, active compounds read low
[8] = locus YNL224C, strain SQS1, active compounds read low
[9] = locus YOR083W, strain WHI5 (second series), active compounds read low
[10] = locus YPL055C, strain LGE1, active compounds read low
[11] = locus YPL241C, strain CIN2, active compounds read low

Measured: normalized growth

S=C=Nc1cccc(C2(N3CCCCC3)CCCCC2)c1
inactive: locus YAL013W, strain DEP1, active compounds read low 0.993 | [1] 0.998 | [2] 0.998 | [3] 0.993 | [4] 1.01 | locus YJR075W, strain HOC1, active compounds read low 0.984 | [5] 1 | locus YMR307W, strain GAS1, active compounds read low 1 | locus YNL153C, strain GIM3, active compounds read low 0.968 | [6] 0.994 | [7] 1.08 | [8] 1.04 | [9] 1 | [10] 0.939 | [11] 1

CC1(C)CCC(NC(=O)[C@@H](N)CCC(=O)O)CC1
inactive: [1] 1.02 | [2] 0.999 | [3] 1.02 | [4] 0.995 | locus YGR078C, strain PAC10, active compounds read low 1.02 | [5] 0.999 | [6] 1.01 | [7] 0.998 | [8] 0.999 | locus YNL322C, strain KRE1, active compounds read low 1.01 | [9] 1 | [10] 1.02 | [11] 0.996
